RECQ1 inh: inhibitors of human RECQ1 DNA helicase | Potency, µM (top dose mostly 57.3 µM), without a hit: at the highest dose activity, negative = inhibition, most hits filed as inhibitors | RECQ1 DNA unwinding, red fluorescence kinetic read | hit rate 0.54% among 240,000 | AID 2549 | P46063;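 also: plate controls were vehicle for no effect and no enzyme for full effect; nearly all actives have a fitted effect of over 30% in size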
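50 nM RECQ1T1 preincubated 15 min with compound in Tris pH 8.0 buffer with MgCl2, DTT, Tween-20 and 2.5 ug/ml poly(dI-dC); started with 200 nM TAMRA/BHQ-2 forked duplex and 2 mM ATP. Unwinding read as fluorescence (525/598 nm), two reads 2 h apart.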
FEN1 inhibitor: human FEN1 inhibition | P39748 | Recombinant FEN1 flap cleavage, fluorescence, 15 min | Potency, µM (series often up to 114 µM), for the others: top-dose activity change, negative = inhibition, actives largely listed as inhibitors | hit rate 0.35% among 390,000; also: % is scaled to controls: 0 for no effect and ±100 for the full control effect; nearly all actives have a fitted effect of over 65% in size
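In this screen, 50 nM flap DNA substrate was added to 10 nM FEN1 pretreated with compound for 15 min at room temperature; cleavage was followed with reads at 0 and 15 min, and Hill fitting gave concentration–response parameters.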
BLM helicase inh-1: inhibitors of human Bloom syndrome helicase BLM. P54132. recombinant BLM DNA unwinding, fluorescence dequenching. Potency, µM (top dose mostly 56.1 µM), for the others: at the top dose activity change, negative = inhibition, usual class: inhibitors. hit rate 0.2% among 350,000;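 also: plate controls were vehicle for no effect and no enzyme for full effect; nearly all actives have a fitted effect of over 35% in size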
L3MBTL1 block: blocks human L3MBTL1 | Q9Y468 | hit rate 0.66% among 230,000 | Potency, µM (top dose mostly 57.1 µM), without a hit: top-dose activity, negative = inhibition, most hits filed as inhibitors | AlphaScreen L3MBTL1–H3K9me1 peptide binding | AID 485360; also: % is scaled to controls: 0 for no effect and ±100 for the full control effect; nearly all actives have a fitted effect of over 60% in size
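Displacement of a biotinylated histone H3(1-15) peptide monomethylated at Lys9 (75 nM) from L3MBTL1 (50 nM) was measured by AlphaScreen after a 30 min room-temperature compound incubation; cefsulodin titration served as intraplate control.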
WRN helicase inh-1: WRN helicase (human) inhibition | WRN helicase unwinding, fluorescent forked duplex, kinetic | AID 651768 | hit rate 0.46% among 360,000 | Q14191 | Potency, µM (highest dose often 114 µM), without a hit: at the highest dose activity change, negative = inhibition, actives largely listed as inhibitors; also: % is scaled to controls: 0 for no effect and ±100 for the full control effect; nearly all actives have a fitted effect of over 55% in size
Target sequence (Q14191 whole entry, looked up): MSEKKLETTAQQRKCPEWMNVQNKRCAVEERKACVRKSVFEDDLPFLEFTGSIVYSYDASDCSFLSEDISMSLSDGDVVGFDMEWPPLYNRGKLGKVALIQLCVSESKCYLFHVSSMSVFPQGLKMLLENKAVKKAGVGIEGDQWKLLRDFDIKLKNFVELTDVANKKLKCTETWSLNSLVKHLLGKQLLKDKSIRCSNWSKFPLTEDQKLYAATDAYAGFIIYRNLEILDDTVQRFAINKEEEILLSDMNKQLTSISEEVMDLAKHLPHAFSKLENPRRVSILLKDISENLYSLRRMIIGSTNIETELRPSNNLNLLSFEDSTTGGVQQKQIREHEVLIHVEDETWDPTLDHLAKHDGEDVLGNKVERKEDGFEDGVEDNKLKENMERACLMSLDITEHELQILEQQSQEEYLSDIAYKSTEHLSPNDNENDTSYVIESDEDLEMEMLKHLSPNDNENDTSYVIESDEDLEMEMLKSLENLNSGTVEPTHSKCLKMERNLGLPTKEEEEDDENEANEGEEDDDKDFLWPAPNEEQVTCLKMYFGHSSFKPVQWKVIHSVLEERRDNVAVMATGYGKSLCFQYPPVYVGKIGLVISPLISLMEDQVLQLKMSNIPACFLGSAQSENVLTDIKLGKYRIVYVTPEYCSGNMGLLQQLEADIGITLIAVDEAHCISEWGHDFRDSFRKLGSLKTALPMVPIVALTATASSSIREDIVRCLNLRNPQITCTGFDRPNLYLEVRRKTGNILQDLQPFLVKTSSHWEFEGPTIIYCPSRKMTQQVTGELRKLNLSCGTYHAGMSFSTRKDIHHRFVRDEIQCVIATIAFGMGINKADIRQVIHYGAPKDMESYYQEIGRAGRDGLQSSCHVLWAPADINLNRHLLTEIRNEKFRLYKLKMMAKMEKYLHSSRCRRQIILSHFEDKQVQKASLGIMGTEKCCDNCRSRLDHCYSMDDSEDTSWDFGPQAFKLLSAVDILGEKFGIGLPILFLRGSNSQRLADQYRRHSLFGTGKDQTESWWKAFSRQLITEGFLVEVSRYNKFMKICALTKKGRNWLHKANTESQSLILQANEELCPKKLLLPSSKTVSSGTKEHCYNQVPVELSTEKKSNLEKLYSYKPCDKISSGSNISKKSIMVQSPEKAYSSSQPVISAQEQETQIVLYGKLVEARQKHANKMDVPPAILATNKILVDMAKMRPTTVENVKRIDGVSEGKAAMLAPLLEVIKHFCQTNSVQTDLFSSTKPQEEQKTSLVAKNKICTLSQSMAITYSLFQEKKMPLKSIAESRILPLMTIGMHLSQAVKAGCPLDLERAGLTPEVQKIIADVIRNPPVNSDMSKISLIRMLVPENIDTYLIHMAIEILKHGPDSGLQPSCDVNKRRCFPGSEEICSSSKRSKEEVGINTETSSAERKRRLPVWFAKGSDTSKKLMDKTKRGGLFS
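Fluorescence dequenching readout, ex 525 nm/em 598 nm, kinetic mode: forked duplex DNA (100 nM final) with adjacent fluorophore and quencher unwound by WRN (20 nM final) with 2 mM ATP. Compound preincubation 15 min, room temperature.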
WRN helicase inh-2: confirmation of human WRN helicase inhibitors; WRN helicase DNA unwinding, fluorescence kinetic; hit rate 63% among 610; shares compounds with WRN helicase inh-1; AID 720497; Potency, µM (doses to about 57.1 µM), for inactives: at the highest dose activity, negative = inhibition, actives largely listed as inhibitors; also: nearly all actives have a fitted effect of over 65% in size
TO DNA binding: DNA binding via thiazole orange displacement. AID 720499. hit rate 10% among 610. shares compounds with WRN helicase inh-1. Potency, µM (series often up to 57.1 µM), without a hit: top-dose activity change, negative = inhibition, actives largely listed as inhibitors. thiazole orange DNA binding displacement, fluorescence;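 also: drop in dye fluorescence marks compound binding to DNA; % is scaled to controls: 0 for no effect and ±100 for the full control effect; nearly all actives have a fitted effect of over 60% in size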
BLM helicase inh-2: BLM helicase inhibition, WRN selectivity check | shares compounds with WRN helicase inh-1 | Recombinant BLM helicase DNA unwinding, red fluorescence | Potency, µM (doses to about 57.1 µM), for inactives: top-dose activity change, negative = inhibition, actives largely listed as inhibitors | hit rate 60% among 610 | AID 720503; also: nearly all actives have a fitted effect of over 60% in size
* hit, by the source's call; i = inactive; ? = inconclusive; / = no result shown; [ ] = another dose, or the depositor's remark. Most compounds without a hit are left out; they make up all but 0.99% or so of the library. Calls follow the shape of the dose curve; as a rule, active = well fitted curve in the direction sought with a large enough effect; inconclusive = small, poorly fitted or top-dose-only effect, or another doubt; inactive = no such curve, though single readings can be large; an effect the other way counts as inactive or inconclusive. Potency is read from the fitted curve at half-maximal effect.

SMILES	RECQ1 inh	FEN1 inhibitor	BLM helicase inh-1	L3MBTL1 block	WRN helicase inh-1	WRN helicase inh-2	TO DNA binding	BLM helicase inh-2
CCN(CC)c1ccc(S(=O)(=O)N2CCOCC2)cc1NC(=O)COC(=O)COc1ccccc1C	/	-4.6%	-6.8%	/	-0.3%	/	/	/
COc1cc(-c2cnc3c(NC=O)cc(-c4cccc(NC(C)=O)c4)cn23)cc(OC)c1OC	/	/	/	/	25.1µM*	9.61µM*	7.9%	15.2µM*
CN(C(=O)COc1ccc2ccc(=O)oc2c1)C1CCS(=O)(=O)C1 (centres undefined)	/	2.4%	1.2%	/	-28.5%	/	/	/
COC(=O)c1cc(Cl)cc(Cl)c1OS(=O)(=O)N(C)C	-2.4%	-4.1%	-4.5%	22.2%	-7.8%	/	/	/
CC(=O)Nc1cccc(N/C=C(\C=O)c2nc3ccccc3o2)c1	-5.8%	-7.6%	5.5%	-12.5%	-16.1%	/	/	/
O=C(c1ccc(=O)oc1)N1CCOCC1	-9.7%	31.6µM*	48.9%	4.47µM*	?	5.41µM*	-0.7%	3.04µM*
O=C(CNC(=O)c1ccccc1F)NC1=NCCS1	/	0.0%	-3.6%	/	8.5%	/	/	/
COc1cccc(NC(=O)Cn2cc(C(=O)c3ccc(F)cc3)c(=O)c3cc(OC)ccc32)c1	/	3.6%	-5.6%	/	/	/	/	/
Cc1nc(NS(=O)(=O)c2ccc(Br)cc2)c2c3c(sc2n1)CCC3	-8.8%	0.8%	-1.7%	0.0%	-12.3%	/	/	/
CCc1ccc(-c2ccc(SCc3ccccn3)nn2)cc1	-6.6%	-11.4%	-1.4%	/	2.7%	/	/	/
O=C1CC2(CCN(C(=O)c3ccccc3Br)CC2)Oc2ccccc21	/	3.6%	/	0.4%	2.4%	/	/	/
Cc1ccc(NC(=O)CN(C)C(=O)c2cccc(-n3cccc3)c2)cc1	/	?	/	3.98µM*	35.5µM*	7.64µM*	-15.3%	2.15µM*
O=C(O)c1ccc(-n2cccc2/C=C2/NC(=O)N(c3ccccc3)C2=O)cc1	25.1µM*	?	-2.2%	/	35.5µM*	15.2µM*	-7.8%	7.64µM*
N#CCC(=O)Nc1ccc(C(=O)OCC(=O)NNC(=O)c2ccc(Cl)cc2)cc1	/	?	/	-8.8%	?	?	30.4µM*	?
CC(=O)[C@@]1(O)Cc2c(O)c3c(c(O)c2[C@H](O[C@H]2C[C@H](N)[C@H](O)[C@H](C)O2)C1)C(=O)c1ccccc1C3=O	/	/	/	/	/	24.1µM*	i	24.1µM*
CC1CCCN(C(=O)c2cc3c(Cl)nc4ccccc4c3s2)C1 (centres undefined)	/	-23.6%	0.5%	/	/	/	/	/
Cc1ccc(-c2ccc(/C=C3\C(=O)ON=C3c3ccccc3)o2)c([N+](=O)[O-])c1	0.0%	-12.8%	-11.1%	-2.2%	39.8µM*	21.5µM*	?	21.5µM*
Cc1cccc(N2CCN(C(=O)Cn3c(=O)[nH]c4ccsc4c3=O)CC2C)c1 (centres undefined)	-3.4%	-3.5%	-2.4%	/	-3.2%	/	/	/
Nc1nc2c(s1)CCc1c-2cnn1-c1ccccc1	?	17.8µM*	-0.1%	31.6µM*	-24.8%	30.4µM*	-15.7%	30.4µM*
O=C(Nc1ccc(-c2nc3ccccc3o2)cc1)c1cc(-n2cnnc2)ccc1Cl	-1.6%	-17.9%	1.9%	-6.0%	-4.4%	/	/	/
O=C(O)c1ccc(-n2cccc2/C=C2/SC(=O)N(CC(=O)N3CCCC3)C2=O)cc1	/	39.8µM*	-6.0%	/	20µM*	6.81µM*	5.8%	3.04µM*
COc1ccccc1Cn1c(=O)[nH]c2cccnc21	i	3.8%	-1.4%	/	-10.5%	/	/	/
CCN(CC)c1ccc(/C=C2/C(=O)c3ccc(C(=O)O)cc3C2=O)cc1	-19.0%	?	-7.3%	25.1µM*	35.5µM*	24.1µM*	96.1%	?

Bioassay records: PubChem, National Center for Advancing Translational Sciences (NCATS)
